Screening results (PubChem)
PAFAH1B3 inh = PAFAH1B3 (human) inhibition; AID 492972; recombinant PAFAH1B3, FP-rhodamine probe, fluorescence polarization; hit rate 0.28% among 340,000; inhibition, % at 3.39 µM;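 active = inhibition above the screen-wide average of all tested compounds plus 3 SD, cut at about 25% in these data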;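 also: 0% = enzyme with DMSO only and 100% = wells lacking PAFAH1B3 protein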
Fh CTSL1 inh = blocks F. hepatica cathepsin L1 in PFM18AAP counter-screen; AID 1906; recombinant F. hepatica cathepsin L1, Z-Leu-Arg-MCA fluorescence; hit rate 0.49% among 300,000; inhibition, % at 5.96 µM;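 active = inhibition above the mean of all tested compounds plus 3 SD, set per screening campaign, cut at about 17% in these data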;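 also: 0% = plate median of test compound wells and 100% = 1 µM Z-Phe-Ala-diazomethylketone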
pPAFAH inh = pPAFAH (human) enzyme inhibition. Q13093. recombinant pPAFAH, FP-rhodamine probe fluorescence polarization. inhibition, % at 3.39 µM. hit rate 1.5% among 330,000. AID 463082;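 active = inhibition above the mean inhibition across the screen plus 3 SD, cut at about 25% in these data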;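 also: inhibitors block binding of the rhodamine activity-based probe so polarization drops; 0% = enzyme with DMSO and 100% = wells lacking pPAFAH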
Target sequence (Q13093 whole entry, looked up): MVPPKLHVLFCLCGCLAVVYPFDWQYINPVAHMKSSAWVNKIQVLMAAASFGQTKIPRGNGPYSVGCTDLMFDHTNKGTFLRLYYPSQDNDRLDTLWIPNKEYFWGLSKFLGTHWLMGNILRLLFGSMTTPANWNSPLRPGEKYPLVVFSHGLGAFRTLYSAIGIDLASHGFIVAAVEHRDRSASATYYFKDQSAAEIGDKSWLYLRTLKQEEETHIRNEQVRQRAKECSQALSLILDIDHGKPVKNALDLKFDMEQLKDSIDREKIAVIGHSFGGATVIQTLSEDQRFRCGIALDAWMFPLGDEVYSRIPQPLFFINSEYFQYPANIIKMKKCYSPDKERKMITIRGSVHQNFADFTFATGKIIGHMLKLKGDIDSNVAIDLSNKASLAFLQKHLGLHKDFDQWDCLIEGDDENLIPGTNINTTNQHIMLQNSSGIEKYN
PAFAH1B2 FP inh = blocks human PAF acetylhydrolase 1b catalytic subunit 2 | hit rate 1.2% among 340,000 | AID 492953 | recombinant PAFAH1B2, FP-rhodamine activity probe, fluorescence polarization | P68402 | inhibition, % at 3.39 µM;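 active = inhibition above the mean of all tested compounds plus 3 SD, cut at about 24% in these data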;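 also: 0% = enzyme with DMSO and 100% = wells lacking PAFAH1B2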
PP5 primary = inhibitors of human protein phosphatase 5 (PP5). purified PP5c, OMFP substrate fluorescence. hit rate 0.18% among 320,000. P53041. inhibition, % at 6.7 µM;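 active = inhibition above the campaign's mean inhibition across all tested compounds plus 3 SD, cut at about 9.5% in these data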;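 also: 0% = DMSO only and 100% = 100 µM cantharidin control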
PAFAH2 FP inh = PAFAH2 (human) inhibition. hit rate 0.99% among 340,000. AID 492956. recombinant PAFAH2, FP-rhodamine activity probe, fluorescence polarization. inhibition, % at 3.39 µM;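 active = inhibition above the mean over all tested compounds plus 3 SD, cut at about 30% in these data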;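 also: inhibitors block probe labeling of enzyme so polarization drops; 0% = enzyme with DMSO and 100% = wells lacking PAFAH2 protein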
PAFAH2 FP conf = confirmation of human PAFAH2 inhibitors; hit rate 65% among 2,300; AID 493030; shares compounds with PAFAH2 FP inh; recombinant PAFAH2, FP-rhodamine activity probe, fluorescence polarization; inhibition, % at 3.39 µM;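 active = mean inhibition over three repeats above a set limit taken from the earlier primary screen, cut at about 30% in these data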;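 also: inhibitor blocks binding of rhodamine activity probe so polarization falls; 0% = enzyme with DMSO and 100% = wells lacking PAFAH2 protein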
Active calls of the source: *; nt = no result given. Shown are actives, neighbours in structure and some others; about 3% of the full set was active somewhere.

SMILES | PAFAH1B3 inh | Fh CTSL1 inh | pPAFAH inh | PAFAH1B2 FP inh | PP5 primary | PAFAH2 FP inh | PAFAH2 FP conf
O=C(COC(=O)c1cc[n+]([O-])cc1)Nc1ccc2c(c1)OCCO2 | 1 | -9 | 1 | -4 | -1 | -3 | nt
C/C(=N/OC(=O)CC(C)C)c1cc(-c2ccc(Cl)cc2)no1 | 9 | 2 | 8 | 0 | -3 | 57* | 45*
COc1cccc(/C=C/C(=O)OCC(=O)NCC2CCCO2)c1OC (configuration not stated) | 3 | -5 | 5 | 1 | 1 | 51* | 35*
O=C(c1ccco1)N1CCN(C(=O)C23CC4CC(CC(C4)C2)C3)CC1 | -7 | 1 | -3 | 10 | 0 | 4 | nt
Cc1sc2nc(-c3ccc(Br)cc3)oc(=O)c2c1C | 9 | 0 | -2 | 7 | 2 | 49* | 36*
CC(=O)Oc1cccc(-c2nc3ccccc3c(=O)o2)c1 | 16 | -9 | 3 | -2 | -2 | 40* | 27
COc1cc(OC)c(N(C)C(=O)c2cc3c(s2)-c2ccccc2S(=O)(=O)C3)cc1Cl | 10 | -7 | -4 | 6 | 0 | 31* | 3
O=C(Nc1ccc(S(=O)(=O)Nc2ncccn2)cc1)c1ccccc1NS(=O)(=O)c1ccc(Cl)cc1 | 3 | 1 | 5 | 3 | 3 | 50* | 50*
Clc1ccc(Oc2cccc(/C=N/n3cnnc3)c2)cc1 | 6 | 4 | 12 | 14 | 3 | 3 | nt
CCOC(=O)C1=C(C)N=c2s/c(=C\c3ccc(OCC(=O)O)cc3)c(=O)n2C1c1ccccc1OC (configuration not stated) | -7 | 12 | 3 | -3 | 1 | 12 | nt
Cc1ccc(OCc2cc(C(=O)NC3CCc4ccccc43)no2)cn1 (configuration not stated) | 14 | nt | nt | 2 | nt | 1 | nt
COc1ccc(C2=CC3=C(Br)C(=O)C(C)(OC(=O)c4ccco4)C(=O)C3=CO2)cc1 (configuration not stated) | 7 | 0 | 23 | 10 | -2 | 20 | nt
COC(=O)[C@@H](Cc1ccccc1)NC(=O)[C@H]1CCC(=O)N1C(=O)OCc1ccccc1 | 5 | 1 | 4 | 1 | 0 | 41* | 28
CCN=c1scc(-c2ccco2)n1/N=C/c1ccc(O)cc1 | 11 | 2 | 2 | 4 | -1 | 3 | nt
CCOC(=O)C1=C(C)N=c2s/c(=C\c3ccc(O)c([N+](=O)[O-])c3)c(=O)n2C1c1ccccc1OC (configuration not stated) | 20 | 5 | 23 | 15 | 5 | 36* | 25
COC(=O)c1ccccc1S(=O)(=O)NNC(=O)Nc1ccccc1 | -2 | -4 | 1 | -1 | 2 | 34* | 18
COc1ccc(/C=C/C(=O)OCC(=O)NC2CCCC2)c(OC)c1 | 4 | nt | 23 | 3 | 3 | 86* | 85*
O=C(COC(=O)c1ccc(Br)cc1)NCc1ccc(F)cc1 | 10 | 2 | 20 | 0 | -3 | 42* | 27
COC(=O)[C@@H](Cc1c[nH]c2ccccc12)NC(=O)CNC(=O)c1ccccc1OC | 1 | 3 | 3 | 9 | 0 | -3 | nt
COc1ccc(CNC(=O)CSc2nc3[nH]ncc3c(=O)n2-c2ccccc2Br)cc1 | nt | -2 | 1 | nt | 0 | nt | nt
Cc1cccc(NC(=O)Cc2nc(-c3c[nH]c(C(=O)N4CCCC4)c3)cs2)c1 | 0 | nt | nt | -2 | nt | 35* | 12
CCC1Oc2ccc(C)cc2N(CC(=O)NCC2CCCO2)C1=O (configuration not stated) | 5 | 1 | 2 | 7 | -2 | -4 | nt
Cc1ccc(S(=O)(=O)N(C)C)cc1NC(=O)COC(=O)c1ccc(Cl)cc1 | 10 | 0 | 6 | 6 | -1 | 35* | 26
CCN1CCN(C(=O)c2ccc(COc3cccc(Cl)c3)o2)CC1 | 4 | 0 | 5 | 7 | 1 | 5 | nt
CC(C)(C)OC(=O)C[C@H]1C/C=C\C[C@@H](CC(=O)N[C@H](CO)Cc2ccccc2)C(=O)NC[C@H](c2ccccc2)OC1=O | 0 | nt | 3 | 10 | nt | 52* | 8
CC(=O)c1ccc(S(=O)(=O)Oc2ccc(-c3ccc(C(=O)O)cc3)cc2)cc1 | 11 | 4 | 4 | 2 | 3 | 4 | nt
O=C(COC(=O)C12CC3CC(CC(Br)(C3)C1)C2)N1CCOCC1 | 7 | 0 | 5 | 6 | -1 | 1 | nt
